Screening results from PubChem BioAssay.
hcGAS inh = human cGAS inhibition | Q8N884 | recombinant h-cGAS, ATP depletion, Kinase-Glo luminescence | inhibition, % at 12.5 µM | 290,000 tested, 0.081% active;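 note: 0% = vehicle reaction and 100% = reaction without DNA for no activity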
mcGAS inh = mouse cGAS inhibition by luminescence | recombinant cGAS, Kinase-Glo ATP depletion luminescence | inhibition, % at 12.5 µM | 160,000 tested, 0.15% active;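 note: 0% = negative control wells and 100% = reference inhibitor with no enzyme activity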
Target sequence (Q8C6L5 whole entry, looked up): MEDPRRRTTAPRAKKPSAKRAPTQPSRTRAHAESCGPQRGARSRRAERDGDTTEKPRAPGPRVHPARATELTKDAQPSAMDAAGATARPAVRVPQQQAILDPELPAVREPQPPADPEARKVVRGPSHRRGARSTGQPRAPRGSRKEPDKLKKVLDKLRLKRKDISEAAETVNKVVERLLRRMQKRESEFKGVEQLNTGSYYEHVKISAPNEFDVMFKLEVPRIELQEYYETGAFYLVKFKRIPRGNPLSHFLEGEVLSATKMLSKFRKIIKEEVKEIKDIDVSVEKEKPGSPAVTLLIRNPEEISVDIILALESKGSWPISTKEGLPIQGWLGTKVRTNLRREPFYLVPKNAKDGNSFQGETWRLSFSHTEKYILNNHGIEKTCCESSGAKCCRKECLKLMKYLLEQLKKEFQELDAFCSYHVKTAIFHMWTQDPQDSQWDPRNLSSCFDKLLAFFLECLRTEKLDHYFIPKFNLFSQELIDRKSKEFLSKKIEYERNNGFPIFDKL
NPYLR7 agonist = activates Aedes aegypti NPYLR7 receptor; HEK293T NPYLR7/Galpha15, GCaMP6s calcium fluorescence; activation, % at 10 µM; AID 1259423; 270,000 tested, 0.15% active; in the data active = activation above about 40%;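 note: 0% = vehicle and 100% = reference agonist at the receptor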
Starred values were filed as active, the others as inactive; / = no result given; ! = a repeat was not active. This is a sample that favours compounds with a hit; in the whole collection about 0.3% have one here. Cut-off read from the data, not from the text of the source, unless noted: active = inhibition above about 40%; inactive = the rest.

SMILES	hcGAS inh	mcGAS inh	NPYLR7 agonist
CCCc1nc(C(=O)N2CCC3(CN(C)C(=O)O3)C2)cs1 (stereo not drawn)	-1	/	5
O=C(NN=Cc1ccccc1C(F)(F)F)c1ccco1	-2	-1	-2
O=C(NCC1Cc2cccc(F)c2O1)c1ccc(F)cc1 (stereo not drawn)	-1	-4	5
N=C(N)c1ccc(OCCCCCOc2ccc(C(N)=O)cc2)cc1	-6	0	5
Cc1ccc(CN(Cc2ccc3c(c2)OCO3)CC(O)COCc2ccco2)o1 (stereo not drawn)	-1	-3	23
CCN1C(=O)/C(=C/C=C2/Sc3ccccc3N2CC)SC1=Nc1ccccc1C	-3	-2	-4
Oc1oc(-c2ccccc2Br)nc1C=Nc1ccccc1	15	/	65*
CCc1ccc(S(=O)(=O)Nc2ccc(S(=O)(=O)CCO)cc2)s1	-7	/	-1
N#C/C(=C\c1ccc(O)c(O)c1)C(=O)c1ccc(O)c(O)c1	19	15	16
O=C(CC1SC(=O)NC1=O)Oc1ccc(/C=C2\SC(=O)NC2=S)cc1 (stereo not drawn)	44*	/	158*
CCN1CCN(Cc2c(O)cc(C)c3c2O/C(=C\c2ccco2)C3=O)CC1	-1	-6	65*
CCN1CCc2c(sc(NC(=O)CS(=O)(=O)c3ccccc3)c2-c2nc3ccccc3s2)C1	-9	-8	22
COc1cc(C(=O)C=Cc2cccc(O)c2)ccc1O	1	41*	0
O=C(CN1CCCCCC1)NCCn1nnc2ccccc21	2	/	8
CCOC(=O)N1CCC2(CC1)[C@H](C(=O)N(C)c1ccccc1)[C@@H](OC)C(=O)N2C	4	-5	10
O=C(Nc1ccc2[nH]cc(CCN3CCN(c4cccc(C(F)(F)F)c4)CC3)c2c1)c1c(Cl)cc(Cl)cc1Cl	5	-6	16
Oc1c(Br)cc(Br)cc1C=NC1CC1	53*	/	9
O=C(NC1COc2ccccc21)N(Cc1ccc(C(F)(F)F)cc1)C1CC1 (stereo not drawn)	-6	-15	0
CN(C)/C=C1\C(=O)N(c2c(Cl)cccc2Cl)c2cc(C=C(C#N)C#N)ccc21	-38	/	125*
COCCOCC(=O)N1CCN(Cc2cc(=O)c(OCc3cccc(F)c3)co2)CC1	4	0	-14
COc1ccc(OCC(O)CN(CCC(C)C)Cc2cccc(OC)c2)cc1 (stereo not drawn)	-1	79*	25
O=C(Cc1ccccc1)Nc1cc(NC(=O)N2CCCCCC2)ccc1F	-5	/	0
CC(=O)[C@@H]1SC(=N)C(C#N)[C@H]1c1cccs1 (stereo partly drawn)	7	2	-5
Cc1cccc(COC(CN2CCN(S(=O)(=O)c3c(C)noc3C)CC2)c2ccc(Cl)cc2)c1 (stereo not drawn)	-5	-7	-3
COc1ccc(C=C(C#N)C(=O)c2ccc(OC)cc2)cc1	3	38	1
SMILES	hcGAS inh	mcGAS inh	NPYLR7 agonist
COc1ccc(OC)c(-c2cnc(-c3cccc(CNC(=O)c4c(Cl)cc(Cl)cc4Cl)c3)[nH]2)c1	-4	-6	-9
O=C(NN=Cc1ccc2c(c1)OCCO2)c1ccc([N+](=O)[O-])cc1	-2	/	-13
CC(=O)Oc1c(-c2ccc(NC(=O)Nc3ccc(C)cc3)cc2)c(-c2cccc(C)c2)nn1-c1cccc(F)c1	-5	-4	-2
CCOC(=O)C1CCCN(CC(=O)N2N=C(c3ccccc3Cl)CC2c2ccc3c(c2)OCO3)C1 (stereo not drawn)	-4	-4	-2
O=c1c(N=Nc2ccccc2Cl)c(-c2ccccc2)[nH]n1-c1nc(-c2ccccc2)cs1	22	3	8
O=C(Nc1ccc(Cl)cn1)c1ccc(Cn2cc(Br)c([N+](=O)[O-])n2)cc1	3	/	1
O=C1N=c2ccccc2=C1c1sc(=O)[nH]c1O	6	63*	-8
Nc1nc(Nc2ccccc2)nc2c1ncn2[C@@H]1O[C@H](CO)[C@H](O)C1O (stereo partly drawn)	0	-6	0
CCN1C(=O)/C(=C\C=C2/Sc3ccccc3N2CC)N(c2ccccc2)C1=S	-5	-4	-2
COc1ccc(CCNC(=O)c2ccccc2N2CCC(NC(=O)c3ccc(OC)c(OC)c3)CC2)cc1OC	0	-3	8
Cc1ccccc1COC(=O)c1nnn(-c2ccccc2)c1C	-5	-9	2
Cc1ccc(C)c(-n2nc(-c3c(C)nc4scc(CC(=O)NC5CC5)n4c3=O)cc2C)c1	-3	-3	/
C=c1c(C#N)c2[nH]c(N)c(C#N)c(C)c-2/c1=C\c1ccc(O)cc1	11	71*	21
CNc1ccc(-c2ccc(OC)nc2)cn1	-17	/	2
COc1ccccc1N1CCN(C(=O)CN2CC3=C(C2=O)C(c2cccc(OC)c2OC)NC(=O)N3C)CC1 (stereo not drawn)	-7	-6	2
COc1ccc(C)cc1NC(=O)Cn1cnc2cc(Cl)ccc2c1=O	-4	/	-4
COc1ccc(-c2cccc(-c3ccc(NC(=O)c4oc5ccccc5c4C)cc3)n2)cc1	-3	-6	43*
OCc1ccccc1-c1nccc2ccccc12	-5	-22	2
Cc1cc(C(=O)Nc2ccc(NC(=O)C(C)Cn3cccn3)cc2)co1 (stereo not drawn)	-9	-12	/
O=C(NN=Cc1ccccc1C(F)(F)F)c1cnccn1	1	55*	-5
Cn1c(/C(C#N)=C/c2ccc(N3CCOCC3)o2)nc2ccccc21	-18	/	126*
O=C(O)c1cccnc1C(=O)O	53*!	-4	3
OC[C@H]1O[C@@H](n2cnc3c(NC4CCCC4)nc(Cl)nc32)[C@@H](O)C1O (stereo partly drawn)	-3	/	13
O=[N+]([O-])c1ccc(-n2nc3ccc4nonc4c3n2)cc1	-4	-6	81*
CCOC(=O)c1sc(NC(=O)c2cc(C)no2)nc1C	0	-4	6
SMILES	hcGAS inh	mcGAS inh	NPYLR7 agonist
COC(C(=O)N1CCOC(COc2ccccc2)C1)c1ccccc1 (stereo not drawn)	-1	/	26
O=C(N=Nc1c(O)[nH]c2ccc(Br)cc12)c1ccccc1Cl	1	-3	72*
COCCCN1COc2ccc3c(c2C1)O/C(=C\c1cc(OC)c(OC)c(OC)c1)C3=O	-8	-10	61*
O=C(CC(c1cccc([N+](=O)[O-])c1)c1c[nH]c2ccccc12)N1CCN(c2ccccc2F)CC1 (stereo not drawn)	-1	-3	3
O=C1/C(=C/c2cccc(Br)c2)Oc2c1ccc(O)c2CN1CCN(CCO)CC1	6	10	52*
O=C(c1cc(COc2c(F)cccc2F)on1)N1CCOCC1CO (stereo not drawn)	-2	/	16
CCN(C(=O)c1sc(NC(=O)CCl)c(C#N)c1C)C1CCCCC1	-3	1	-7
COc1ccc(N2C(=O)C3C4C=CC(C4)C3(C(F)(F)F)C2=O)cc1 (stereo not drawn)	-7	-5	2
Nc1c(S(=O)(=O)O)cc2c3c(cccc13)C(=O)N(CCO)C2=O	-8	-1	93*
O=C(Cc1ccc2c(c1)CCC2)NCC1CCN(c2ccccc2)C1 (stereo not drawn)	1	0	49*
O=C(NCc1cccc(C(F)(F)F)c1)c1csc(CSc2nnc(Cc3ccccc3)n2-c2ccccc2)n1	-3	-5	-2
